Most compounds without a hit are left out; they make up all but 3% or so of the library.
ALOX12 inh = inhibitors of human 12S-lipoxygenase ALOX12; P18054; purified 12hLO, xylenol orange hydroperoxide absorbance; Potency, µM (titrated, usually from 108 µM), without a hit: top-dose activity change, negative = inhibition, actives largely listed as inhibitors; hit rate 1.1% among 580,000; AID 1671190; active means well fitted inhibition curve with a large enough effect; inconclusive means small, poorly fitted or top-dose-only effect, or another doubt; inactive means no such curve, though single readings can be large or run the other way; further: potency means the concentration at half of the fitted maximal effect; on the % scale 0 is the no-effect control and ±100 the full control effect
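Hydroperoxide product was detected by ferrous iron/xylenol orange as the 573 to 405 nm absorbance ratio. Arachidonic acid at 40 uM (final) was turned over for 30 min at room temperature by 150 nM human 12hLO, pH 7.0 Hepes buffer, after 15 min compound preincubation.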
BCR signal inh = blocks chronic active B-cell receptor signaling; ABC-DLBCL IkBa-CBG/CBR reporter, luminescence ratio, 4 h; Potency, µM (highest dose often 46.1 µM), inactives show at the highest dose activity change, negative = inhibition, hits mostly inhibitors; hit rate 0.05% among 340,000; active means well fitted inhibition curve with a large enough effect in the signal ratio, with a control signal flat, not every such curve was filed as active; inconclusive means small, poorly fitted or top-dose-only effect, or effect the other way, or a change in a side signal; the % refers to the signal ratio;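 further: potency means the concentration at half of the fitted maximal effect; plate controls were basal doxycycline-induced cells for no effect and cells given 10 µM MG132 for full effect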
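Concentration-response series (up to 46 uM) were applied to TMD8 dual-reporter cells for 4 h at 37C with doxycycline. Green/red ratio, after filter-overlap correction, defined %Activity; red signal alone was normalised to basal cells and zero luminescence.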
LDHA block = blocks human lactate dehydrogenase A; P00338; purified LDHA, NADH/diaphorase-resazurin fluorescence; active compounds read low; activity change, % (values are at about 110 or 230 µM); hit rate 0.15% among 480,000; in the data active means activity change below about -30%; inconclusive means mostly about -25% to -30%;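 further: plate controls were DMSO wells for no effect and wells without enzyme for full effect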
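LDH5 2 nM; NADH 0.06 mM, pyruvate 0.2 mM; 200 mM Tris pH 7.4, EDTA, Tween-20; 5 min RT. Detection: diaphorase 0.133 mg/mL + resazurin 37 µM, fluorescence ex540/em590 at 0 and 20 min; normalized to enzyme-free and DMSO wells.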
ClpP mod = qHTS Assay for Activators of ClpP | ATP-dependent Clp protease proteolytic subunit (Bacillus subtilis (strain 168)), P80244 | purified B. subtilis ClpP, FRET peptide cleavage, 20 min | hit rate 1.9% among 340,000 | Potency, µM (top dose mostly 57.5 µM), inactives show at the highest dose activity change, negative = active | AID 651965, 2013; active means well fitted falling curve with a large enough effect; inconclusive means small, poorly fitted or top-dose-only effect; inactive means no such curve, though single readings can be large or run the other way; further: potency means the concentration at half of the fitted maximal effect; the source files actives as falling curves though it sought activators and does not explain the sign; nearly all actives have a fitted effect of over 65% in size
Target sequence (P80244 whole entry, looked up): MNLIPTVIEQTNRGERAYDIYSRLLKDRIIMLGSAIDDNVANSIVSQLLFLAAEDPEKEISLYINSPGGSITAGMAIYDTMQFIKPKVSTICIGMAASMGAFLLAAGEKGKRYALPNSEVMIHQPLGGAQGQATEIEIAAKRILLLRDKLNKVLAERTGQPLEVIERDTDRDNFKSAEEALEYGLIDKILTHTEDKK
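FRET quenching reversal measured ClpP activation: 10 microg/mL B. subtilis ClpP at pH 8 with the FRET-FV decapeptide, read at 430 nm after 320 nm excitation. The 20-min minus 0-min signal was scaled between DMSO/no-enzyme wells and ADEP (5.8 microM final).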
KCNH2 3.1 block = KCNH2 3.1 (human) potassium channel inhibition; hit rate 0.95% among 340,000; U2OS KCNH2 3.1, thallium flux FluxOr; active compounds read low; activity change, % (tested at about 1.8 µM); AID 720553;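 active means maximum activity change below -70%; inconclusive means maximum activity change from -70% to -50%; inactive means maximum activity change above -50%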;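 further: thallium influx rate constant from kinetic fluorescence after stimulation buffer; on the % scale 0 is the no-effect control and ±100 the full control effect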
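Normalized rate constant (relative to positive and negative DMSO controls) derived from a 2 min kinetic fluorescence read after stimulation; U2OS cells expressing the 3.1 isoform via virus at 1.77 x 10^8 /mL.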
hERG WT inh = KCNH2 (human, wildtype) channel inhibition; hit rate 0.37% among 340,000; AID 720551; activity change, % at 1.84 µM; Q12809; U2OS, BacMam KCNH2, thallium flux FluxOr; active compounds read low;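 active means maximum activity change below -70%; inconclusive means maximum activity change between -70% and -50%; inactive means maximum activity change above -50%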; further: on the % scale 0 is the no-effect control and ±100 the full control effect
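U2OS cells transduced with wild-type KCNH2 virus are loaded with FluxOr dye for 45 min, and thallium flux is measured in kinetic reads before and after stimulation buffer. Rate constants are normalized to DMSO controls.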
* = called active by the depositor; ? = inconclusive; / = no result shown; [ ] = dose if it differs, or a comment.

SMILES	ALOX12 inh	BCR signal inh	LDHA block	ClpP mod	KCNH2 3.1 block	hERG WT inh
C=CCNC(=O)/C(C#N)=C/c1ccc2c(c1)OCCO2	-6.8%	?	-5.2	/	31.4	4.6
Cc1cc(OC(C)C(=O)NCCCN(C)C)c2c(C)cc(=O)oc2c1 (stereo not given)	30.8%	/	-0.2	/	/	/
Cc1cc(/C=C(/C#N)c2nc3ccccc3[nH]2)c(C)n1-c1cccc([N+](=O)[O-])c1	-15.9%	0.9%	-4.0	-2.1%	-133.7*	-115.6*
COc1ccc(C(O)c2nccn2Cc2ccccc2)c(OC)c1 (stereo not given)	7.7%	/	3.3	/	/	/
O=C1c2ccccc2NC(c2cccc([N+](=O)[O-])c2)N1CCc1ccccc1 (stereo not given)	?	?	-4.0	/	-27.6	8.0
O=S(c1ccccc1O)S(=O)c1ccccc1O (stereo not given)	2.24µM*	/	-6.8	/	-4.3	-3.5
CCOC(=O)c1c(C)nc2ccccc2c1C	?	?	-7.5	-1.4%	-9.9	3.0
CCc1ccc(CNC(=O)c2nn(-c3ccc(C)c(C)c3)nc2CO)cc1	-1.6%	/	-11.7	3.55µM*	/	/
Cc1cc(C)cc(OCC(=O)N(Cc2ccc(N(C)C)cc2)C2CCS(=O)(=O)C2)c1 (stereo not given)	-14.0%	-2.0%	4.2	22.4µM*	3.8	-4.3
COc1ccc(C)cc1NC(=O)c1ccc(-n2cccn2)cc1	7.7%	/	-5.0	/	/	/
O=C(c1ccco1)N(CCC(c1ccccc1)c1ccco1)Cc1ccco1 (stereo not given)	17.8µM*	4.8%	-1.5	-2.0%	2.8	3.0
Cn1cccc1CN1CC(F)(F)C[C@H]1c1nnc(C2CC2)o1	0.0%	/	/	/	/	/
O=C1C(n2ccc3ccccc32)c2cccc(F)c2N1Cc1ccc(C(F)(F)F)cc1 (stereo not given)	44.7µM*	/	/	/	/	/
COc1ccc(/C=C(/NC(=O)c2ccccc2)c2nc3ccccc3[nH]2)cc1OC	0.0%	4.3%	-4.1	-7.7%	-4.0	-18.6
CCc1ccc(CNc2nc3nc(CC)cc(=O)n3[nH]2)cc1	-7.8%	/	8.7	/	/	/
C/C(CC1CC(C)OC1=O)=N\NC(N)=S (stereo not given)	-3.0%	0.5%	-1.8	-0.6%	15.4	/
O=C(c1cc2sccc2n1Cc1ccc(F)cc1)N1CCN(c2nc3ccccc3s2)CC1	0.0%[57.4 µM]	?	-1.9	-4.3%	-90.0*	-15.9
COc1ccc(CNc2oc(-c3ccc(COc4ccc(Cl)cc4)o3)nc2C#N)cc1	-18.2%	/	7.1	12.6µM*	/	/
COc1ccc2nc(CNC(=O)C3CCN(C(=O)C4CCC4)CC3)[nH]c2c1	88.3%	/	/	/	/	/
Cc1ccc2nc(N(CCN(C)C)C(=O)/C=C/c3cccs3)sc2c1	-17.2%	-10.0%	-4.1	22.8%	-101.0*	-16.5
CCc1ccc2occ(CC(=O)Nc3c(C(=O)Nc4ccc(Cl)cc4)oc4ccccc34)c2c1	-7.1%	/	-5.5	15.8µM*	/	/
CCOC(=O)c1c(-c2cccs2)csc1N	44.7µM*	7.5%	22.9	/	3.8	6.5
CCn1c2ccccc2c2cc(CN3CCN(C(=O)c4ccco4)CC3)ccc21	0.562µM*	-0.5%	-16.2	-16.3%	-14.0	3.4
O=c1cc(-c2cccnc2)nc(-c2ccc(CN3CCCC(F)(F)C3)cc2)[nH]1	6.2%	/	/	/	/	/
CCC(C)NC(=O)/C(=C/c1ccco1)c1ccccc1 (stereo not given)	-68.5%	1.6%	4.7	25.1µM*	-8.1	-10.7
SMILES	ALOX12 inh	BCR signal inh	LDHA block	ClpP mod	KCNH2 3.1 block	hERG WT inh
O=C(COC(=O)c1cn(-c2ccccc2)nc1-c1ccccc1)Nc1ncc(Cl)cc1Cl	25.1µM*	13.2%	-1.4	/	-15.3	2.1
CC[N+](CC)(CC)CCCOC1CC(C)CCC1C(C)C (stereo not given)	?	/	6.5	/	/	/
COc1cccc(OC)c1C(=O)Oc1ccc2c(c1)O/C(=C\c1ccc(C(C)(C)C)cc1)C2=O	?	/	-5.6	/	/	/
N#CC1=C(N)OC2=C(CC/C2=C\c2ccccc2Cl)C1c1ccccc1Cl (stereo not given)	?	?	-3.1	15.8%	1.3	-9.3
CSc1ccc(CN(C)C(=O)Cn2c(=O)n(C)c3ccccc32)cc1	23.1%	/	5.6	/	/	/
COc1cc2c(-c3ccc(O)cc3)nc3c(c(C)nn3-c3ccccc3)c2cc1OC	?	15.1%	2.6	8.91µM*	7.9	6.6
O=S(=O)(c1ccc(Br)cc1)c1nnn2c1nc(NCCc1ccccc1)c1sccc12	-23.7%	/	3.6	?	/	/
Brc1ccccc1CSc1nnc(-c2cccnc2)o1	27.3%	/	8.6	/	/	/
COc1ccc(CC(=O)NCc2ccc(-n3cccc3)cc2)cc1OC	26.1%	?	-4.3	1.3%	2.8	5.1
CCOCCCNc1ncnc2c1[nH]c1ccccc12	0.0%	21.6%	-9.4	15.8µM*	8.3	13.8
CCn1nnc(NC(=O)c2ccc(-c3ccc(Cl)cc3)o2)n1	0.0%	?	-5.1	11.2µM*	31.2	16.6
Cc1cc(OCc2nn[nH]n2)c2c(C)cc(=O)oc2c1	?	/	0.7	/	/	/
C/C(=C1/SC(=S)N(CCC(=O)O)C1=O)c1ccc(O)cc1	39.8µM*	?	-2.9	-6.0%	1.3	3.6
c1ccc(C(CNCc2ccsc2)N2CCCC2)cc1 (stereo not given)	?	/	-0.7	/	/	/
CNC(=S)NNC(=O)Cc1ccc(O)cc1	11.6%	2.6%	0.8	?	4.4	-0.6
CC1CCCC(NC(=O)/C(C#N)=C\c2ccccc2)C1C (stereo not given)	?	/	-0.3	/	/	/
Cc1ccc(CN2CCC(c3cc(-c4ccc(Cl)cc4)n[nH]3)CC2)cc1	?	-0.8%	2.0	/	-101.6*	-83.9*
CCCc1c(O)c2ccccc2n(-c2ccccc2)c1=O	-5.3%	?	-9.3	5.62µM*	-9.1	1.7
Brc1cnc2nc[nH]c2c1	?	3.9%	-1.5	0.2%	14.9	12.4
CC(C)(C)NCCC(=O)O	?	/	4.0	/	/	/
CCNC(=S)Nc1ccc(Cl)cc1	-15.7%	?	-3.5	-1.8%	-5.4	-11.1
Cn1c(=O)c(C(=O)COC(=O)c2cc(-c3ccco3)nc3ccccc23)c(N)n(Cc2ccccc2)c1=O	/	-0.8%	/	/	/	/
Cc1ccc(C(=O)N2CCCC(N(C)Cc3ccccc3)C2)s1 (stereo not given)	0.0%	6.3%	2.0	22.4µM*	-0.8	28.3

Assay outcomes (PubChem)
